Source: PubChem BioAssay (NCI)
This is part of a sample that, as a whole, favours compounds with a hit. Of some 83,000 tested, about 20% had one in any assay.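 Activity criterion: percent growth below 10, measured after cells in 96-well plates were exposed to a single compound concentration for 48 hours.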 Active and inactive are the calls of the source.

system: MDA-MB-468 breast; assay: NCI-60 one-dose screen, 48 h (100 = growth as untreated, 0 = no growth, -100 = all killed); conditions: 10 µM unless noted

Row | SMILES | growth
1 | O=C(c1ccccc1)C(CN1CCCCC1)c1ccccc1 (stereo unspecified) | -29.1% (active)
2 | CC1CCC2C(C)(C)C3CC12CC1OC13C (stereo unspecified) | 99.8% (inactive)
3 | COc1ccccc1/C=C\C(=O)c1ccccc1 | 82.7% (inactive)
4 | O=CNc1cc(Cl)cc(Cl)c1 | 103% (inactive)
5 | c1ccc2cc(Cn3cc[n+](Cc4ccc5ccccc5c4)c3)ccc2c1 | -23.7% (active)
6 | CC1(C)N=C(N)N=C(N)N1c1ccc(S(=O)(=O)Nc2nccs2)cc1 | 103% (inactive)
7 | COc1cccc(OC(=O)c2ccccc2)c1OC(=O)c1ccccc1 | 39.4% (inactive)
8 | CSC(=N\N=C\c1ccc(N(C)C)cc1)/N=C/N(C)C | 83.5% (inactive)
9 | O=C(Nc1cccc(-c2cccc(F)c2)c1)C1CCN(Cc2cccc3cccnc23)CC1 | 22.6% (inactive)
10 | O=C1/C(=C/c2ccc(F)cc2)C=C(c2ccccc2)N1CCc1ccccc1 | 72.9% (inactive)
11 | O=C1COCCN1c1ccc(NCc2cn(Cc3cccc4ccccc34)c3ccccc23)cc1 | -24.8% (active)
12 | CC1(/C=C/c2ccc(-c3ccccc3)cc2)CCn2cnc3ncnc(c32)N1O (stereo unspecified) | -5.41% (active)
13 | O=C(Nc1nc(Cl)nc(Nc2ccc(N3CCOCC3=O)cc2)n1)c1ccc(Cl)s1 | 68.1% (inactive)
14 | O=C(Nc1ccc(Oc2ccc(F)cc2)c(Cl)c1)c1cnccn1 | 31.8% (inactive)
15 | COC1=CC(c2ccc[nH]2)=N/C1=C\c1[nH]c(C)c(CC(=O)OCc2ccccc2)c1C | -24.6% (active)
16 | C[C@@H]1CC[C@@]2(OC1)O[C@H]1C[C@H]3[C@@H]4CC=C5C[C@@H](O[C@@H]6O[C@H](CO)[C@@H](O[C@@H]7O[C@@H](CO)[C@H](O)[C@H]7O)[C@H](O)[C@H]6O[C@@H]6O[C@@H](C)[C@H](O)[C@@H](O)[C@H]6O)CC[C@]5(C)[C@H]4CC[C@]3(C)[C@H]1[C@@H]2C | -40.3% (active)
